Measured values taken from PubChem BioAssay AID620 (Sanford-Burnham Center for Chemical Genomics, 2007).
In all, about 87,000 compounds went through this assay and about 360 (0.41%) were called active. No stated cut-off is given here; in the data, active means cytotoxicity above about 50%; inactive means the rest. Only a selection was taken, and actives are over-represented in it overall.

experiment: HT1080 cell viability loss – fluorescence readout (AID 620); details: at 10 µM, stronger effect = higher value;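 further: cells exposed to compound overnight then 4 h with Alamar Blue; 0% = vehicle DMSO and 100% = killing control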

Row | Compound | cytotoxicity
1 | CCOc1ccc(N(CC(=O)NC(C)(C)C)S(=O)(=O)c2c(C)noc2C)cc1 | -10.4% (inactive)
2 | O=C(CSc1nc2c(c(=O)n1-c1ccc(Cl)cc1)SCC2)N1CCCC1 | -1.5% (inactive)
3 | CC(=O)Cc1nsc(NC(=O)C2Cc3ccccc3C(=O)O2)n1 (stereo unspecified) | -9.2% (inactive)
4 | CCOC(=O)CS(=O)(=O)c1nc(-c2ccc(F)cc2)cc(C(F)(F)F)n1 | 56.6% (active)
5 | CC(C)CNS(=O)(=O)c1ccc(CCC(=O)N2CCOCC2)cc1 | 2.1% (inactive)
6 | COc1ccc2nc(NC(=O)c3cc(C)oc3C)sc2c1 | -5.9% (inactive)
7 | Clc1ccc2c(c1)C1=C(C(c3ccncc3)O2)C(c2ccc(Br)cc2)n2ncnc2N1 (stereo unspecified) | 50.7% (active)
8 | Cc1oc(-c2ccccc2F)nc1CS(=O)(=O)CC(=O)N1CCc2ccccc21 | -3.2% (inactive)
9 | Cc1ccc(-n2c(SCC(=O)OC(C)C)nnc2-c2cnccn2)cc1 | 0.6% (inactive)
10 | Cc1noc(C)c1COc1ccc(C(=O)OCC(=O)N2CC(=O)Nc3ccccc32)cc1 | -12.1% (inactive)
11 | COc1ccc(Nc2nc(N3CCCC3)c3ccccc3n2)cc1 | 19.5% (inactive)
12 | COc1ccc(NC(=O)c2cc(CN3C(=O)c4ccccc4C3=O)ccc2OC)cn1 | -0.1% (inactive)
13 | COC(=O)CNC(=O)[C@@]1(C)C=C[C@@H](Cc2ccccc2)N1C(C)=O | -25% (inactive)
14 | CN(C)CCNS(=O)(=O)c1ccc(Cl)cc1 | -7.5% (inactive)
15 | Cn1c(=O)c(=O)n(C)c2cc(S(=O)(=O)N3CCc4ccccc43)ccc21 | -4% (inactive)
16 | O=C(Nc1ccccc1N1CCN(C(=O)c2ccc(Cl)cc2)CC1)c1cc2ccccc2o1 | 1.6% (inactive)
17 | COc1ccc(C(=O)/C=C(\N)C(F)(F)F)c(O)c1 | -3.6% (inactive)
18 | CN1CC=C2C(C#N)=C(N)C(C#N)(C#N)[C@H](c3ccoc3)[C@H]2C1 | -7.5% (inactive)
19 | N#CC1=C(c2ccccc2)N=P(N2CCOCC2)(N2CCOCC2)N=C1N1CCOCC1 | -10.4% (inactive)
20 | CSC1=Nc2sc3c(c2C2=NCCN12)CCCC3 | 7.2% (inactive)
21 | CCOc1ccccc1NC(=O)Cn1nnc(C(=O)NCc2ccco2)c1N | 56.8% (active)
22 | COc1ccc(CCNc2c(C)c(C)nc3ncnn23)cc1 | 17.9% (inactive)
23 | CCCCCCSc1cc(C)nc2ncnn12 | -4.5% (inactive)
24 | CCOC(=O)N1CCN(C(=O)c2cc(-c3ccc(OCC)cc3)nc3ccccc23)CC1 | 54.9% (active)
25 | Cc1noc(C)c1CSc1nnc(-c2ccccc2)n1Cc1ccco1 | 2.6% (inactive)
26 | OC(CNCCc1ccccc1)c1ccccc1 (stereo unspecified) | -2.3% (inactive)

Row | Compound | cytotoxicity
27 | Cn1c(SCc2cc(=O)[nH]c3ccccc23)nnc1-c1ccc(Br)cc1 | 6% (inactive)
28 | O=C(c1ccco1)N1c2ccccc2Sc2ccccc21 | 0.2% (inactive)
29 | COc1ccc(N2CCN(c3ncnc4nc[nH]c34)CC2)cc1 | -6.5% (inactive)
30 | Cc1ccc(-c2cc(NC(=O)CCl)n(-c3ccccc3)n2)cc1 | 60.4% (active)
31 | COc1ccc(OC)c(Nc2nc(N)nc(-c3cc4ccccc4o3)n2)c1 | 4.8% (inactive)
32 | COc1ccc(C2=NOC(C(=O)NCc3ccco3)C2)cc1 (stereo unspecified) | 6% (inactive)
33 | COc1ccccc1NC1=NC(C)(C)N=C(N)N1 | -26.5% (inactive)
34 | CCOC(=O)c1[nH]c(C)c(C(=O)Nc2ccccc2F)c1C | 44.7% (inactive)
35 | O=C(Nc1ccccn1)C(=O)N1CCCCC1 | 4.7% (inactive)
36 | Cc1ccc2cc(CN(Cc3ccco3)C(=O)c3cccs3)c(=O)[nH]c2c1 | 59.8% (active)
37 | CCOC(=O)c1ccccc1NS(=O)(=O)c1ccccc1 | 37% (inactive)
38 | COC(=O)[C@@H]1C[C@@H]2CC[C@@H](O)C[C@@H]2N1Cc1ccc(Cl)cc1 | 4.3% (inactive)
39 | O=C(NCc1cccs1)C1CCN(c2ccc(S(=O)(=O)N3CCOCC3)cc2Cl)CC1 | 67.8% (active)
40 | COCCCNC(=O)CCCC(=O)NCCCOC | -2.4% (inactive)
41 | COC(=O)C(C(C)=O)C1=C/C(=N\S(=O)(=O)c2ccc(C)cc2)c2ccccc2C1=O (stereo unspecified) | -13% (inactive)
42 | COc1ccc2c(c1OC)C(=O)OC2Nc1ncc(Br)cc1Br (stereo unspecified) | 6.2% (inactive)
43 | CC(=O)N1[C@H](Cc2ccccc2)C=C[C@]1(C)C(=O)NCc1ccc(C)o1 | -2.9% (inactive)
44 | O=C(Nc1cccc(-c2nc3ccccc3o2)c1)c1ccc(N2C(=O)C3C4C=CC(C4)C3C2=O)cc1 (stereo unspecified) | 21.5% (inactive)
45 | Cc1cccc(-c2nnc3n2N=C(c2ccccc2)CS3)c1 | 5.5% (inactive)
46 | CCSc1nnc(NC(=O)COc2ccccc2)s1 | -5% (inactive)
47 | CCOC(=O)C1=C(C)NC(SCC(=O)O)=C(C#N)C1c1ccco1 (stereo unspecified) | -8% (inactive)
48 | O=C(CSc1nc2ncc(Br)cc2[nH]1)Nc1ccc2c(c1)OCO2 | 2.1% (inactive)
49 | C[N+]1(CC(=O)Nc2ccc(F)cc2)CCN(C(=O)c2ccco2)CC1 | 15.7% (inactive)
50 | Cc1c(C(=O)OCC2CCCO2)[nH]c2c1C(=O)CC(c1ccc(N(C)C)cc1)C2 (stereo unspecified) | -2.7% (inactive)
51 | Cc1ccccc1Cc1c(C)nc2nc(SCC(=O)NCc3ccco3)nn2c1C | -13.4% (inactive)
52 | COc1cccc(/C(O)=C2\C(=O)C(=O)N(c3ccccn3)C2c2cccc(OC)c2OC)c1 (stereo unspecified) | 21.5% (inactive)

Row | Compound | cytotoxicity
53 | CC[C@H]1CN2CCc3cc(OC)c(OC)cc3[C@@H]2C[C@@H]1C[C@H]1NCCc2cc(OC)c(OC)cc21 | 78.8% (active)
54 | COc1ccc(S(=O)(=O)Cc2ccc(C(=O)NCc3ccc(F)cc3)o2)cc1 | -10.5% (inactive)
55 | COc1ccc(C2=NOC(C(=O)NCc3ccc(F)cc3)C2)cc1OC (stereo unspecified) | 57.2% (active)
56 | COCCn1nnnc1CN(Cc1ccco1)Cc1cc2cc3c(cc2[nH]c1=O)OCO3 | -10.7% (inactive)
57 | FC(F)(F)c1ccc(N2CCN(c3ncnc4c3nnn4Cc3ccccc3Cl)CC2)cc1 | -17.6% (inactive)
58 | C#CC(C)(CC)NC(=O)Cn1nnc(-c2ccc(S(C)(=O)=O)cc2)n1 (stereo unspecified) | -5.1% (inactive)
59 | Cc1cccc(-c2noc(CCC(=O)NCc3ccco3)n2)c1 | 7.3% (inactive)
60 | O=C(C1CC1)N1CCCN(C(=O)C2CC2)CC1 | 1.3% (inactive)
61 | Cc1cc(C(=O)NCCCN2CCOCC2)n(-c2ccccc2)n1 | -1.5% (inactive)
62 | CCOC(=O)c1c(NC(=O)CN(C)C)sc(C(=O)N(CC)CC)c1C | 25.3% (inactive)
63 | Cc1c(C(=O)OCC2CCCO2)[nH]c2c1C(=O)CC(c1ccco1)C2 (stereo unspecified) | 52.9% (active)
64 | c1ccc(Nc2ccccc2Nc2ccccn2)nc1 | 0.4% (inactive)
65 | COc1ccccc1-c1nnc2sc(-c3cc4ccccc4o3)nn12 | 53.5% (active)
66 | CN(C)CCCN1c2ccccc2Sc2ccc(C(F)(F)F)cc21 | 54% (active)
67 | COC(=O)c1ccccc1NC(=O)Cn1c(-c2nonc2N)nc2ccccc21 | 32% (inactive)
68 | Cc1cc(C)c2c(N)c(C(=O)NCc3ccco3)sc2n1 | 10.7% (inactive)
69 | O=C(NCC(c1cccnc1)N1CCN(c2ccccc2F)CC1)c1ccccc1 (stereo unspecified) | -1.1% (inactive)
70 | O=C(NC1=NCCS1)c1ccncc1 | -1.5% (inactive)
71 | Cc1nn(Cc2ccc(F)cc2)c(C)c1NC(=O)c1cnn2c1NC(c1cccs1)CC2C(F)(F)F (stereo unspecified) | 11% (inactive)
72 | CCOC(=O)c1c(NC(=O)CCl)sc(C(=O)N(CC)CC)c1C | 53.8% (active)
73 | Cc1ccc(C(=O)N2CCC(C(N)=O)CC2)cc1C | -2.5% (inactive)
74 | COc1ccc(/C=C2\CCc3ccccc3C2=O)cc1Cn1cccn1 | -6.8% (inactive)
75 | COc1ccc(N/N=C(/Oc2ccc([N+](=O)[O-])cc2)C(C)=O)cc1 | 5.4% (inactive)
76 | O=C1c2ccccc2OC2(C=Cc3ccccc3O2)N1Cc1ccccc1 (stereo unspecified) | 15.6% (inactive)
77 | COC(=O)COc1ccc(S(=O)(=O)Nc2cc(OC)ccc2OC)cc1 | 2.6% (inactive)
78 | O=C(CC1(O)C(=O)Nc2cc(Cl)cc(Cl)c21)c1ccccc1O (stereo unspecified) | -66.6% (inactive)

Row | Compound | cytotoxicity
79 | COc1ccc(C(=O)n2c(-c3ccco3)nc3ccccc32)cc1 | 56.2% (active)
80 | Cc1cccc(NS(=O)(=O)c2cccc3cccnc23)n1 | 9% (inactive)
81 | CC1CC(C)CN(C(=O)c2ccccc2Nc2ccc(SC(F)F)cc2)C1 (stereo unspecified) | -5.3% (inactive)
82 | COC(=O)c1cc(NS(=O)(=O)c2ccc(OC)c(OC)c2)ccc1Cl | 3.3% (inactive)
83 | CCNC(=O)COc1ccc(S(=O)(=O)Nc2ccccc2)cc1 | 2.5% (inactive)
84 | CCC1=C(C)N(CCCC(=O)O)C(=O)NC1c1cccc(Cl)c1Cl (stereo unspecified) | -11.7% (inactive)
85 | COc1ccc(NC(=O)c2ccco2)c(NC(=O)Cc2cccs2)c1 | -0.8% (inactive)
86 | CNC(=O)CSc1nnc(-c2ccco2)n1-c1ccccc1OC | 25.4% (inactive)
87 | CCOC(=O)COc1cccc2c(=O)n(CC(=O)NCc3ccc4c(c3)OCO4)ccc12 | 13.3% (inactive)
88 | O=C(Nc1cccc(NC(=O)c2cccnc2Cl)c1)c1ccco1 | -4% (inactive)
89 | CCOc1cc(C(c2c(C)[nH][nH]c2=O)c2c(C)[nH][nH]c2=O)ccc1OS(=O)(=O)c1ccc(C)cc1 | -4.6% (inactive)
90 | CCCCCn1c(=O)[nH]c2cc(C(=O)NCCCN3CCCCC3)ccc2c1=O | -6% (inactive)
91 | CCOC(=O)c1c(C)sc2c1N(C(=O)CCl)c1cc(Cl)ccc1S2 | 87.2% (active)
92 | O=C(c1cc2ccccc2oc1=O)N(Cc1cccs1)C1CCS(=O)(=O)C1 (stereo unspecified) | 3.4% (inactive)
93 | CCOc1ccccc1N1CCN(C(=O)C2c3ccccc3Oc3ccccc32)CC1 | -0.5% (inactive)
94 | COc1ccc(S(=O)(=O)Cc2ccc(C(=O)N3CCN(c4cccc(C)c4)C(C)C3)o2)cc1 (stereo unspecified) | 52.2% (active)
95 | Cc1ccc(Oc2ccc(S(=O)(=O)N3CCOCC3)cc2C(N)=O)c(-n2nc3ccccc3n2)c1 | 53.4% (active)
96 | CCCCS(=O)(=O)/C=C/[C@H]1[C@H](S(=O)(=O)CCCC)[C@H]2C=C[C@@H]1C2 | 0.3% (inactive)
97 | O=C1CC(c2ccncc2)c2cc3c(cc2N1)OCCO3 (stereo unspecified) | 5.6% (inactive)
98 | CCOC(=O)c1ccc2ncc(C(=O)OCC)c(NCc3ccco3)c2c1 | 1.9% (inactive)
99 | CCCCn1c(SCC(=O)N2CCC(C)CC2)nc2cc(S(N)(=O)=O)ccc21 | 27.9% (inactive)
100 | COc1ccc(-n2nnc3c(=O)n(C/C=C/c4ccccc4)cnc32)cc1 | -3.8% (inactive)
101 | COc1ccc(-c2cn3cc(C)ccc3n2)cc1OC | 23% (inactive)
